The list is not random: actives were taken first. Their share in the collection is about 2.8%.
CF NFkB block = cystic fibrosis NF-kB activation inhibition; KKLEB NF-kB-GFP reporter, PAF-induced, GFP fluorescence overnight; inhibition, % at 5 µM; 360,000 tested, 0.86% active;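 active means at least 50% inhibition at 5 µM, scaled per plate between neutral and stimulator controls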;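 further: PAF is a Pseudomonas aeruginosa culture filtrate used as stimulus; plate controls were PAF-stimulated DMSO wells for no effect and unstimulated DMSO wells for full effect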
MITF TRPM1 inh = inhibitors of MITF-driven TRPM1 promoter in melanoma cells; SK-MEL-5 TRPM1 promoter luciferase, 24 h; 330,000 tested, 0.83% active; inhibition, % at 12.5 µM;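 active means mean inhibition across replicates of 60% or more, whatever share of single replicates reaches that level; inconclusive means some that reach 60%, reason not given; inactive means mean inhibition across replicates below 60%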
Peg3 promoter = inhibitors of Peg3 promoter; HeLa PEG-Prom luciferase reporter, luminescence, overnight; inhibition, % at 20 µM; 360,000 tested, 1.7% active; AID 588405;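 active means inhibition of at least 50% at 20 µM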
HIF-2a block = inhibitors of HIF-2a; 786-0 RCC cells HIF-2a reporter, luciferase luminescence, overnight; inhibition, % at 18.8 µM; 360,000 tested, 0.72% active; AID 624352;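 active means inhibition of the luminescence signal of 40% or more relative to plate controls, in a single-dose primary screen at 18.75 µM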
Shn3 inh set2 = inhibitors of Schnurri-3 3'UTR reporter in osteoblasts. Clone20 osteoblast Shn3 3'UTR firefly luciferase, 24 h. inhibition, % at 12.5 µM. 360,000 tested, 0.52% active. AID 588674;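 active means mean inhibition of at least 75% with every replicate also reaching 75%; inconclusive means mean inhibition at least 75% but some replicate below; inactive means mean inhibition below 75%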;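 further: 0% = median of neutral control wells and 100% = pilot-screen positive control compound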
KKLEB tox = reduces viability of KKLEB cystic fibrosis airway cells; KKLEB CF airway cells viability, ATPlite luminescence, overnight; hits give low values; cells stimulated with P. aeruginosa culture filtrate; activity change (cytotoxicity), % at 5 µM; 360,000 tested, 0.36% active;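 active means corrected activity change at or below -50% at 5 µM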
* hit, by the source's call; ? = inconclusive; · = no result shown; ! = not active in a repeat.

SMILES	CF NFkB block	MITF TRPM1 inh	Peg3 promoter	HIF-2a block	Shn3 inh set2	KKLEB tox
COc1cccc(/C=N/n2c(-c3cc(C)[nH]n3)n[nH]c2=S)c1O	8.7	9.5	14.2	14.1	-17.1	3.4
O=C(Nc1ccc(Cl)c(Cl)c1)Nc1ccccc1O	18.7	-111.5	-272.2	-344.6	-124.7	17.4
O=c1c(CO)cc(CO)cc(CO)c1O	-12.6	0.7	-11.2	0.5	-9.6	1.5
O=C(N/N=C/c1ccccn1)c1cc(-c2ccccc2)nc2ccccc12	3.3	·	65.5*	8.3	4.3	-5.8
Cc1ccc(C(=O)N2CCC(C(=O)c3ccc(F)cc3)CC2)cc1	32.9	-5.6	19.8	6.2	32.3	-15.2
Cc1ccc(NC(=O)CN(C)C(=O)c2cccc(S(=O)(=O)N3CCc4ccccc4C3)c2)cc1	9.7	·	8.4	4.9	-8.6	-9.0
CC1C(=NO)C(C)C(c2ccccc2)NC1c1ccccc1 (configuration not stated)	16.0	-5.1	17.1	17.7	26.9	-9.9
Oc1ccccc1-c1nnc(SCCN2CCOCC2)n1Cc1ccccc1	5.5	22.2	53.4*	-20.1	51.5	0.2
O=c1c2c3c(sc2ncn1/N=C/c1ccc([N+](=O)[O-])o1)CCCC3	-0.1	81.8*	9.1	1.8	-11.7	-1.1
NS(=O)(=O)c1ccc(CCNC(=O)CCCCCn2c(=S)[nH]c3ccc(Br)cc3c2=O)cc1	6.7	16.0	61.6*	18.2	-32.0	-32.5
O=C(COC(=O)/C(=C/c1cccs1)c1cccs1)NC(c1ccccc1)c1ccccc1	0.4	70.8*	26.4	23.7	15.9	-3.5
O=C1C(Cl)=C(NS(=O)(=O)c2ccc([N+](=O)[O-])cc2)C(=O)c2ccccc21	38.0	?	13.0	9.1	20.1	-0.7
CCc1c(C)nc2ncnn2c1NCCc1ccc(Cl)cc1	3.8	22.3	14.9	19.9	87.8*	8.6
Cc1ccc(Oc2ccc(S(=O)(=O)N3CCOCC3)cc2C(N)=O)cc1C	-2.9	8.4	-0.4	16.0	3.9	-17.9
Cc1cc(=O)oc2cc(NC(=O)CN3C(=O)NC(C)(c4ccccc4)C3=O)ccc12 (configuration not stated)	-13.0	-16.9	-9.5	-23.3	-16.8	2.5
O=C1C(=O)N(CCS(=O)(=O)c2ccccc2)c2ccc(Cl)cc21	-0.1	5.1	64.0*	7.3	-7.2	-8.2
COc1ccccc1CCNC(=O)c1cc(-c2ccccn2)nc2ccccc12	-21.0	2.1	51.0*	-0.9	7.7	1.1
COc1ccc(C(=O)NC2CCCc3c2cnn3-c2ccccc2F)o1 (configuration not stated)	2.3	7.8	-9.7	4.7	15.2	-7.2
CCN1c2ccccc2NC2C1C(C(C)=O)C(=O)N2c1ccc(Cl)cc1 (configuration not stated)	-9.8	64.5*	7.8	3.0	13.3	3.4
COC(=O)c1ccccc1NC(=O)c1ccccc1OC	14.4	-13.2	-25.7	-17.8	-1.0	-2.3
CC(C)NC(=O)CN1C(=O)c2ccccc2S1(=O)=O	3.0	-4.9	0.0	4.1	-26.3	1.8
COc1cccc(-c2sc3ccccc3c2-c2ccc(OCCN3CCCCC3)cc2)c1	29.2	-8.5	83.9*	14.9	9.6	-46.5
CC(C)C[C@H](NC(=O)OC(C)(C)C)c1nnc(SCc2ccccc2)o1	-4.1	-1.8	15.0	15.7	4.3	15.7
O=C(NC1CCCCC1)C(c1ccccc1)N(Cc1cccnc1)C(=O)c1csnn1 (configuration not stated)	3.6	5.4	5.4	6.4	5.9	2.3
[N-]=[N+]=NC1C[C@H](n2ccc(=O)[nH]c2=O)O[C@@H]1CO (some centres not stated)	6.5	6.0	-7.3	5.6	0.7	-60.8*
SMILES	CF NFkB block	MITF TRPM1 inh	Peg3 promoter	HIF-2a block	Shn3 inh set2	KKLEB tox
O=C(NCC(c1ccco1)N1CCc2ccccc21)c1cccc([N+](=O)[O-])c1 (configuration not stated)	-3.6	2.1	15.0	10.0	12.0	0.8
CSc1nnc(NC(=O)c2nc(S(=O)(=O)Cc3ccccc3)ncc2Cl)s1	91.4*	67.6*	105.0*	2.7	96.4*	-82.0*
CCCCN1CC(N2CCCCC2)CS1(=O)=O (configuration not stated)	-29.5	·	-8.4	4.8	-2.9	8.0
CCCS(=O)(=O)NC(=O)C1(C)CCCN(C(=O)c2oc3ccccc3c2C)C1 (configuration not stated)	-7.6	·	-1.1	-9.5	-8.8	4.7
COc1cc(/C=N/NC(=O)c2cc(-c3cccc(OC(C)C)c3)nc3ccccc23)ccc1O	-16.7	-18.2	-88.8	-91.9	-13.6	-16.1
Cc1cccc(NC(=O)COC(=O)c2nn(-c3ccccc3C(F)(F)F)cc2O)c1C	13.2	·	14.4	6.1	-3.0	-1.0
CCN1/C(=C/C(C)=C/c2sc3ccccc3[n+]2CC)Sc2ccccc21	6.0	103.2*	104.0*	95.2*	88.3*	-43.4
COc1cccc(CCNC(=O)CCCC(=O)c2ccccc2)c1	13.2	·	17.0	23.3	-37.0	6.8
CCNC1=C(Cl)C(=O)c2ccccc2C1=O	6.5	74.5*	-1.0	67.3*	11.2	-10.6
CCc1ccc2nc(N(CCCN(C)C)C(=O)c3ccc(C(=O)c4ccccc4)cc3)sc2c1	18.1	-7.1	101.8*	-3.3	-29.6	-20.6
CC(C)(C)c1cc[n+](C2=C([O-])c3ccccc3C(=O)/C2=N\S(=O)(=O)c2cccs2)cc1	75.0*	·	57.3*	26.4	29.6	-27.9
Cc1cc(Cn2nc(-c3ccccc3)cc2C(=O)NCc2cccc(Br)c2)on1	-1.0	1.2	27.9	8.5	0.1	2.2
CC1(c2ccccc2)NC(=O)N(CC(=O)N2CCN(S(=O)(=O)c3cccs3)CC2)C1=O (configuration not stated)	7.1	1.9	4.0	12.6	0.3	-11.3
CC(C)(C)c1ccc(C2CC2C(=O)N/N=C\c2ccc[nH]2)cc1 (configuration not stated)	58.1*	5.4	-8.4	-25.2	94.6*	-42.3
CCOc1cc(/C=N/NC(=O)Cc2ccc(C(F)(F)F)cc2[N+](=O)[O-])c(Br)cc1OC	-5.7	6.1	35.3	6.8	22.8	-15.1
N#Cc1cc2c(nc1SCc1ccc(Cl)nc1)CCCCC2	38.5	-11.3	-6.3	-51.9	13.1	-12.0
COc1ccc(-c2nnnn2-c2ccc(F)cc2F)cc1	5.8	4.5	15.8	10.2	9.0	1.2
CC[C@H](C)[C@@H](C(=O)NCCCCCCCCCCC(=O)N1CCN(C(=O)OC(C)(C)C)CC1)n1cc(CCCCCNC(=O)OC(C)(C)C)nn1	9.9	64.9*	28.3	1.9	89.4*	-1.4
CC(=O)Nc1cccc(C(=O)/C=C/c2ccc(C)cc2)c1	36.3	22.6	96.9*	-18.1	-9.5	-8.3
CCC1C(=NO)C(CC)C(c2ccccc2)NC1c1ccccc1 (configuration not stated)	47.9	-8.5	63.8*	32.2	43.5	-8.3
COc1cc2c(-c3ccc(O)cc3)nc3c(c(C)nn3-c3ccccc3)c2cc1OC	-40.2	13.1	76.6*	20.6	26.2	-27.4
Cc1c(C(=O)c2no[n+]([O-])c2C(=O)c2cnn(C)c2C)cnn1C	63.0*	16.1	42.8	-10.0	31.9	-26.8
